Out of some 53,000 sequences screened, about 3,700 (7%) were called active.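 The calls were made as follows: active = gene knockdowns whose robust z-score for IL-1 alpha signal is at least 2 or at most -2, so actives lie on both sides; inactive = the rest.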 Many of the other results were omitted from the sample, so actives are more common in it than they were.
test: Components of the Cytosolic LPS Sensing Pathway: Gene Identification via Genome-wide siRNA Screen; details: RAW264.7 macrophages, IL-1a HTRF, actives lie on both sides, screened at 100 nM (by protocol), cells primed 5 h with Pam3CSK4 first;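 also: robust z of the log signal after scaling to non-targeting control siRNA wells of the plate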
Method in brief: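 Three distinct siRNAs per gene were tested singly at 100 nM in RAW264.7 macrophages. Following Pam3CSK4 priming and 24 hour LipidA transfection, IL-1a secretion was read by HTRF.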

z-score, inactive:
CCGCGCCGUUGAUUCAUUUTT against Spata17 1.08, GGUGCUAUUUACCAAACUCTT against Btg2 1.82, CCUAAUAAGCCAUAUGCAUTT against Alkbh8 -0.449, GGACGUGACUCUCAUCAUCTT against Atp2b3 0.929, GGUCCUUUACAUGAACCGCTT against Vps18 -0.661, GGUUCUGGCUGGAAUCUACTT against Gnl1 -0.987, GGACUCAAGACACCAGUUGTT against Rufy3 -0.318, CCUUCAUUCUCAUGUGACCTT against Psat1 -1.2, CGUAACUGAGUCAAUUAGUTT against Intu 0.128, GGCAUUUAAAUCUGUGUGUTT against Slc39a6 -0.471, GCUCUGAACUCAAUAAUAATT against Atg7 -0.875, GGAUUACAGAAGCCCACACTT against Plekhn1 -0.719, GCUCUGUGGACUUCUUGGATT against Znrf4 -0.687, GGGAUACCAUCUUUAUGGCTT against Vwa3b -0.041, GGAUAGUCUCCUCAAAGAATT against Trmt10b 0.7, GGUGCACUUUGAAUCAGGGTT against Uchl4 0.91, GCUAAAGUGACCUUAAAACTT against Phactr4 -0.382, CCAUGGUUACCGUGUACUATT against Olfr1513 -0.312, GGAAGGAACCGUUCUAUAATT against Serpinc1 0.221, GGAUUAUCAAUGAAUAGCATT against Gabrb2 0.913, GCAUGACCUCAGGUUUUCUTT against Il20rb 1.57, CCAUGGCCUAGAGCUGGAUTT against Unc5cl 0.315, GGAGAGCAGAUGUGAUUCUTT against Mrm2 -0.561, CCCUUUCAACCAUUAAGCUTT against Kcns2 0.243, GGGACUGGCACCAUUUGUUTT against Cetn4 -0.289, CGCAGCGACCAGCUUUCAATT against Srebf2 0.789, GAAAACUCAAACAGCAUAUTT against Vmn1r216 0.833, GGUCUAGAGCAAUUCCAUATT against Olfr656 1.51, GGACCAGUUAAAGUGGCAGTT against Oas1e -0.00736, CGGACACAUUGACUGAAUATT against Adgrl1 -1.45, CGGCUCGUUGAAGAACAAATT against Afap1 -1.32, CCUGGAGUUAGUUUGACAGTT against Atf4 -0.042, GGACCAUGCUGGAUACUAUTT against Yrdc 1.74, GGAACAAAACAAAUAGCUATT against Vstm2a 1.79, CCUGAAGUGGAGAUUCAACTT against Kcnj6 -1.27, CGGAAUGCCAAAGAUGUGGTT against Sult1d1 -0.872, GGAAAUCUAUUUCAUUGACTT against Zcchc10 0.956, GGGAAAGCCAUCCUUCACUTT against Erich5 0.288, GGCUCUUGAUACGAAUGUATT against Aadac -0.44, GGAGCCUCAGGUCCAAAUGTT against Fancd2os 1.89, CCAUGUUUUUAUAGCUCUUTT against Sidt2 1.49, GGUGGUGGAGAAGAUAGGATT against Pax8 -1.05, CCAGCUUUCAUUAACUUUATT against Ppp1r10 -0.571, GCGUGUCUUGCUCUUUUGATT against Usp22 -1.21, GAGCUCUGCAUUUGGUUAGTT against Fam98b 0.0904, GGCCAAGAAGAGAAAAACATT against Ccne2 -1.54, GGUAGAAGAGAGUAUCAACTT against Commd1 1.28, GGCUCUGGUCCAAGAAAUGTT against C4b -0.176, GCUAAGAUUGUCAUGAUGUTT against Bambi -1.02, GGUUAUCAAAGCUAAGAAUTT against Ifi209 -0.0859, GCUCAAAUAACUCCACCACTT against Pola1 -1.73, GCUACUAUGUGCCCUGAUATT against Ms4a7 -0.458, GGUUCAAAACUACACACACTT against Sp9 0.512, GCAGACUCAUGCACUUGAATT against Olfr1165-ps -0.321, GGUCUUAGAUAAUGUUAGATT against Gpr26 0.718, GGCAAUCAUGUGGACUUCATT against C230071H18Rik 0.714

z-score, active:
GGUGCUAAGAAAAUCAAAGTT against Ryr2 3.64, GGCUUUGAGAUAUGAACAGTT against Arrdc2 2.53, CGUACCUAAGCAUACCAGCTT against Gpr20 4.94, GCUCGCCUGCAUUUCAUCATT against Pank4 3.3, GGACCAUGAGGGAAUACAGTT against Bdkrb2 4.91, GCAUCCAUCAAAUCAAAAUTT against Met 3.03, GGGCCAGACUCCAUACUAUTT against Arid1a 3.71, GGCUGUUGAACUUAAUCCCTT against Tomm70a -2.25, GGGCUUUCCCAGUUCCUAATT against Bmp6 2.04, GGAACUGCUUACGAAAUACTT against Lama4 -2.33, GCCUCACUCAGCAAAAGGATT against Ttc9c -2.09, GGCUGUUCGGGUGACUAUUTT against Il17re -2.83, GCAACAAGAGGGCAGAAUGTT against Olfr518 -2.22

Reference: PubChem BioAssay AID1508600 (Functional Genomics Laboratory (NCATS/FGL), 2020)
